Screens as filed in PubChem.
APP transl inh = APP translation inhibition; SH-SY5Y APP 5'UTR-luciferase reporter, luminescence; inhibition, % at 2 µM; hit rate 0.82% among 190,000;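 active means inhibition above a set limit, derived from the sample mean plus 3 SD, cut at about 45% in these data; inconclusive means one replicate passes the limit while the other fails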
BaF3 tox = counter-screen for JAK2V617F inhibitors: parental Ba/F3 viability inhibitors; CellTiter-Glo ATP luminescence; inhibition, % at 5.6 µM; hit rate 1.1% among 220,000;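 active means inhibition above a per-campaign cutoff, the mean inhibition of all tested compounds plus 3 SD, cut at about 27% in these data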;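 further: 0% = DMSO wells and 100% = JAK Inhibitor I control wells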
KLF5 inhibitor = kruppel-like factor 5 inhibition; DLD-1 KLF5 promoter-luciferase reporter, luminescence; inhibition, % at 5 µM; hit rate 0.23% among 290,000;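 active means inhibition above a per-plate limit of that plate's mean compound inhibition plus 3 SD, cut at about 60% in these data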;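 further: 0% = DMSO wells and 100% = LY294002 at 200 µM; higher means less KLF5 promoter-driven luciferase light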
Ba/F3 V617F tox = reduce viability of Ba/F3 cells dependent on JAK2V617F; hit rate 1.1% among 220,000; inhibition, % at 5.6 µM; Ba/F3 EpoR-JAK2V617F viability, ATP luminescence;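 active means inhibition above the campaign mean plus 3 SD over all tested compounds, cut at about 24% in these data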;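 further: cytokine-independent growth of Ba/F3 cells driven by EpoR plus mutant JAK2; 0% = DMSO-treated cells and 100% = JAK inhibitor I control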
IEC-6 tox = IEC-6 cytotoxicity, counter-screen for KLF5 inhibitors. luminescence viability. inhibition, % at 5 µM. hit rate 0.78% among 290,000;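 further: 0% = plate median of test compound wells and 100% = cytotoxic reference compound wells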
aSyn 5UTR inh = 5' untranslated region of α-synuclein, MLPCN primary screen. hit rate 0.82% among 300,000. alpha-synuclein 5'UTR reporter, inhibitor activity. inhibition, % (tested at 7.5 µM); in the data active means inhibition above about 60%; inconclusive means no clear call, values can overlap the other calls;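 further: H4 neuroglioblastoma cells stably carrying SNCA 5'UTR luciferase fusion; 0% = DMSO wells and 100% = positive control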
IEC-6 cytotox cf = confirmation of cytotoxic compounds in rat IEC-6 intestinal epithelial cells; hit rate 63% among 1,900; IEC-6 rat intestinal epithelial viability, luminescence; shares compounds with IEC-6 tox; AID 1907; inhibition, % at 5 µM;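 further: 0% = vehicle and 100% = reference cytotoxic drug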
The depositor's hits bear a star; i = inactive; ? = inconclusive; / = no result given. Compounds with a hit are over-represented: about 2.2% of the library has one in this group of screens. Unless noted, no stated cut-off is given here; in the data, active means inhibition above about 22%; inactive means the rest.

SMILES	APP transl inh	BaF3 tox	KLF5 inhibitor	Ba/F3 V617F tox	IEC-6 tox	aSyn 5UTR inh	IEC-6 cytotox cf
COC(=O)[C@]1(C)CCC[C@@]2(C)C3CC[C@@]4(C)C[C@]3(CC[C@H]12)C[C@H]4O (some centres not stated)	/	/	-39	/	-4	-6	/
COc1ccccc1C(=O)NNC(=S)NC(=O)c1cccs1	/	/	60	/	48*	73*	28*
O=C(Nc1nc(-c2ccccn2)cs1)c1ccc(Br)s1	25	5	13	2	30*	-1	70*
Cn1c(=O)c(C(=O)NCc2ccc(Cl)cc2)c(O)c2ccccc21	/	/	-34	/	-4	5	/
CCn1cc(C(=O)NC2CCCc3c2cnn3-c2cccc(C)c2C)cn1 (configuration not stated)	/	/	44	/	22*	-16	14
COc1cc2c(C(=O)N3CCN(c4cccc(Cl)c4)CC3)cn(C)c(=O)c2cc1OC	-9	1	-17	-1	4	-4	/
O=C(CSc1ccc(-c2cccs2)nn1)c1cccs1	-36	8	-61	1	-4	-68	/
O=c1c(Cl)c(Cl)cnn1-c1ccccc1	96*	-8	10	-1	95*	-29	31*
Cn1c2ccccc2c(=O)c2ccc(C#Cc3ccc(N)cc3)cc21	/	/	-44	/	36*	-26	33*
CCn1ncc(C2=NOC(C(=O)NCc3ccccc3)C2)c1C (configuration not stated)	72*	78*	52	80*	66*	26	57*
c1ccc(CNc2ncnc3c2cnn3Cc2ccccc2)cc1	2	33*	1	27*	27*	15	35*
COc1ccc(NC(=O)c2cc(-c3ccccc3Cl)on2)cc1	/	/	-93	/	-11	-125	/
CN1CCN(/N=C/c2cccc(Cl)c2Cl)CC1	-24	7	-7	-2	3	-72	/
Cc1ccc2nc3c(c(Nc4ccc5c(c4)OCCO5)c2c1)CCC3	4	5	-15	-3	1	-1	/
COc1cc(C(=O)Nc2ccccn2)cc(OC)c1OC	-8	3	-21	-1	-1	-3	/
COc1cccc2c1O/C(=N\O)C(C(=O)Nc1ccc(C)cc1)C2 (configuration not stated)	/	/	24	/	52*	-31	33*
CC(=O)C(C)Oc1ccc2c3c(c(=O)oc2c1C)CCCC3 (configuration not stated)	-21	9	-39	4	0	4	/
COc1ccc(Cl)cc1NC(=O)CSc1nc(Nc2ccccc2)nc(N2CCOCC2)n1	/	/	9	/	30*	8	12
Oc1ccc(-c2cnc(-c3ccc(O)cc3)nc2)cc1	/	/	10	/	41*	-29	14
CCCCCCCn1c2c(c(=N)c3c1CCC3)CCCC2	22	88*	59	100*	38*	83*	37*
COc1ccc(Nc2nc(N)c(C(=O)c3ccc(F)cc3)s2)cc1	/	/	48	/	74*	70*	57*
O=[N+]([O-])c1cc(Cl)cc2c1nc(NCCO)c1ccccc12	/	8	21	-1	25*	-207	26*
COc1ccc(CN(C)CC(=O)NC(=O)NCc2ccccc2)cc1OC	7	6	-23	0	-1	15	/
COc1cc2ncnc(Nc3ccc4c(c3)OCO4)c2cc1OC	/	/	-34	/	27*	-14	58*
CC(=O)N(C1=C(Cl)C(=O)c2ccccc2C1=O)C1CCCCC1	/	-5	-13	2	25*	?	8
SMILES	APP transl inh	BaF3 tox	KLF5 inhibitor	Ba/F3 V617F tox	IEC-6 tox	aSyn 5UTR inh	IEC-6 cytotox cf
Nc1nc(-c2ccccc2)cc(N2CCCCC2)n1	94*	77*	61	70*	82*	55	59*
Cc1cccc(N2CC(c3nc4ccccc4[nH]3)CC2=O)c1 (configuration not stated)	4	15	-11	2	-1	1	/
Cc1ccc(CS(=O)(=O)c2ncc(Cl)c(C(=O)Nc3ccc(OC(F)F)cc3)n2)cc1	/	/	10	/	31*	?	15
Oc1c(C(c2ccco2)N2CCN(C(c3ccccc3)c3ccccc3)CC2)sc2ncnn12 (configuration not stated)	0	3	-28	-2	0	22	/
Cc1ccc(NC(=O)C2CCN(S(=O)(=O)c3ccc(N4CCCC4=O)cc3)CC2)cc1Cl	/	/	-42	/	27*	-13	13
CCN(CC)CCn1c2ccccc2c2nc3ccc([N+](=O)[O-])cc3cc21	/	76*	10	78*	36*	57	32*
N#C/C(=C\c1cn(Cc2ccc(F)cc2)c2ccccc12)C(=O)NCc1ccco1	-5	5	20	-1	5	39	/
CCOC(=O)c1cc(=O)[nH]c2ccccc12	16	6	-36	0	3	23	/
CC(=O)N1CCN(c2ccc(NC(=O)c3ccc([N+](=O)[O-])o3)cc2Cl)CC1	/	/	30	/	101*	49	48*
Cc1nc2c(oc3ccc(Cl)cc32)c(=O)[nH]1	/	1	7	-2	0	-13	/
NC(=O)N=Nc1c2[nH]c3ccccc3nc-2c2ccccc12	/	7	8	6	26*	i	7
Cc1csc(NC(=O)c2cc([N+](=O)[O-])cc([N+](=O)[O-])c2)n1	-17	0	3	-3	5	-17	/
COc1ccc(Br)cc1/C=N/NC(=O)c1ccc(COc2ccc3c(c2)CCC3)o1	-4	0	-48	-2	2	-42	/
COc1cccc(NC(=O)N2CCCC(C(=O)NC3CCCCC3C)C2)c1 (configuration not stated)	/	/	-21	/	-5	-7	/
CCOC(=O)c1nn(-c2ccccc2)cc1O	/	-4	-50	-1	-1	-60	/
CC1=CC(C)C(C(=O)O)C(C(=O)O)C1 (configuration not stated)	18	1	4	-3	-1	9	/
COc1cc2ncnc(NCc3ccccc3C)c2cc1OC	-4	5	23	-3	25*	-1	36*
CC(=O)c1ccc(NC(=O)c2ccc3c(c2)C(=O)N(c2ccccn2)C3=O)cc1	/	/	-6	/	7	3	/
Cc1ccc([N+](=O)[O-])c(C)[n+]1C	9	9	-26	8	0	-3	/
Cc1ccc(-c2cnn(-c3ccccc3)c2N)cc1	/	/	-17	/	10	-69	/
O=C(Cc1ccc(Br)cc1)NCc1ccccc1	/	/	35	/	60*	-67	45*
Cc1ccc(S(=O)(=O)N2CCC(C(=O)NCC3CCCCC3)CC2)cc1	/	/	-8	/	-6	2	/
O=C(Nc1ccc(F)cc1)c1ccc(C(=O)N2CCOCC2)cc1	/	/	/	/	/	-1	/
Oc1ccccc1NCC(O)Cn1ccc2ccccc21 (configuration not stated)	-12	3	26	0	6	-113	/
C=CCSc1nccc(-c2nn(-c3ccc(C)cc3)ccc2=O)n1	88*	46*	20	37*	39*	61	34*
